# Laboratory results as given in PubChem BioAssay (NCI).
# Compounds without any hit were thinned out: in the full panel of roughly 83,000, 20% have a hit.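 Step 1: grow cells in 96-well plates. Step 2: add test compound at a single concentration. Step 3: incubate 48 h. Step 4: record percent growth.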 Activity calls are given as the source filed them.
# Tested on: HCT-15 colon
# Test: NCI-60 one-dose screen, 48 h (100 = growth as untreated, 0 = no growth, -100 = all killed)
# Settings: 10 µM unless noted
# Experimental: Growth inhibition of the HCT-15 human tumor cell line is measured as a screen for anti-cancer activity. Cells are grown in 96 well plates and exposed to the test compound for 48 hours. Compounds are tested at a single concentration, which is 10^-5 M for most compounds. The reported endpoint is percent growth (GI% or GIPRCNT), where numbers from 0 - 100% represent growth inhibition, and numbers from -100% - 0 represent cell death. For example, a value of 40 represents 60% growth inhibition. A value of 0 means no net growth occurred over the course of the experiment. A value of -40 indicates 40% of cells at the beginning of the experiment died by the end of the experiment. A value of -100 means all cells are dead at the end of the experiment.
# NCI-60 Human Tumor Cell Lines Screen was performed using the standard one-dose NCI protocol, which is described in more detail at https://dtp.cancer.gov/discovery_development/nci-60/default.htm.
# Compounds with GIPRCNT values below 10 were considered active. Activity score was based on GIPRCNT using the following formula: […]
# Score is 0 for GIPRCNT values of 100 or above, 50 for GIPRCNT values of 0, and 100 for GIPRCNT values of -100.
row,Structure (SMILES),growth
1,COC(=O)c1c2c(c(C)[n+]([O-])c1C)C(=O)C=C(NCc1ccc(Cl)cc1)C2=O,-54.8% (active)
2,O=c1[nH]c(=S)[nH]c(=O)n1Cc1cccc2ccccc12,98.3% (inactive)
3,CS(=O)(=O)Nc1cccc(C(=O)NCc2ccc(N3CCOCC3)cc2)c1,104% (inactive)
4,N#CC1=C(N)Oc2cc(N)ccc2C1c1ccc(F)cc1 (stereo not given),46.9% (inactive)
5,Cn1c(=O)c2c(-c3ccccc3F)n(-c3ccc4c(c3)OCO4)cc2n(C)c1=O,87.8% (inactive)
6,COc1cccc(-c2ccc3c(c2)C2CCN(Cc4ccccc4)C3C2)c1 (stereo not given),57.8% (inactive)
7,CN1CCC(OC2c3ccccc3CCc3ccccc32)CC1,98.8% (inactive)
8,COC(=O)c1c2c(c(C)[n+]([O-])c1C)C(=O)C=C(NCc1ccc(F)cc1)C2=O,-60.5% (active)
9,COc1ccc(/C=C2\Oc3cc(C)c(Cl)cc3C2=O)cc1OC,96.5% (inactive)
10,O=C(COc1ccc(/C=C2\CSc3ccccc3C2=O)cc1)c1ccc(Cl)cc1,108% (inactive)
11,CN(C)c1ccc(/C=C(\C#N)c2cc3ccccc3n2C)cc1,20.6% (inactive)
12,O=C(CCc1nnc2sc(-c3ccccc3)nn12)c1nc2ccccc2[nH]1,98.5% (inactive)
13,O=c1[nH]c(=S)c2c(n1CCCO)CCC2,101% (inactive)
14,COc1ccc(C2OCC(C)(C)CO2)cc1OC,106% (inactive)
15,COc1ccc(C2SC(C)C(=O)N2CCc2cccs2)cc1OC (stereo not given),87.8% (inactive)
16,CCCOC(=O)c1ccc2c(c1)[N+](=O)C(C(=O)c1ccccc1)=C(C(F)(F)F)[N+]2=O,-65.7% (active)
17,COc1cc(C(=O)N(C(C)C)C2CCCCC2)cc(OC)c1OC,103% (inactive)
18,COc1cc(/C=C/C(=O)C(=Cc2ccc(F)c(F)c2)C(=O)/C=C/c2ccc(O)c(OC)c2)ccc1O,26% (inactive)
19,COC(=O)[C@@H]1CCCN1C(=O)[C@@H]1CCCN1C(=O)[C@@H](Cc1c[nH]c2ccccc12)NC(=S)Nc1cc(C(F)(F)F)cc(C(F)(F)F)c1,74.6% (inactive)
20,C=CC(=O)N1CC2(CC(n3nc(-c4ccc(Oc5ccccc5)cc4)c4c(N)ncnc43)C2)C1,29.2% (inactive)

row,Structure (SMILES),growth
1,Nc1nc(N)c(N=Nc2c(Br)cc(S(N)(=O)=O)cc2Br)c(N)n1,114% (inactive)
2,CN1CCN(CCCn2c3c(sc4ncccc43)c(=O)n3nnc(-c4ccccc4)c23)CC1,-40.1% (active)
3,Nc1c(Br)cc(Br)cc1-c1n[nH]c(=O)[nH]c1=O,98.1% (inactive)
4,CN([N-]C(=O)CC(=O)[N-]N(C)C(=S)c1ccccc1)C(=S)c1ccccc1.[Cu+2],2.52% (active)
5,Cc1nc2cc(Nc3nc(N4CCOCC4)nc(N4CCN(C)CC4)n3)ccc2n1Cc1ccccc1,96% (inactive)
6,Cc1cc(=O)[nH]n1-c1cc(Cl)ccc1N,92.4% (inactive)
7,CCCCCCCCCCCCCCNc1nc(CO)ncc1-c1ccc(C(F)(F)F)cc1,103% (inactive)
8,O=c1onc(-c2ccccc2)c2ccccc12,115% (inactive)
9,COc1ccc(C(=O)COc2cccc(/C=C3\CSc4ccc(C)cc4C3=O)c2)cc1,84.8% (inactive)
10,COC(=O)[C@@]12CC[C@@H](C)[C@]3(C[C@@H](c4ccoc4)OC3=O)[C@H]1CC[C@@H]1O[C@@]12C,101% (inactive)
11,Clc1cccc(Cl)c1Nc1ccc2nnc(-c3ccncc3)n2n1,90.9% (inactive)
12,COc1cc(C(=O)/C=C/c2c(-c3cccs3)nc3sccn23)cc(OC)c1OC,-36.7% (active)
13,Cc1nc2cc(Nc3nc(NCCO)nc(Nc4ccc(F)cc4)n3)ccc2n1Cc1ccccc1,100% (inactive)
14,CCOC(=O)C1=C(C)N2C(=NC3=C(CCCC/C3=C\c3ccccc3)C2c2ccccc2)S1 (stereo not given),96.9% (inactive)
15,COc1ccc(S(=O)(=O)ON=C2C=C(C)C(=O)C(C)=C2)cc1,85.9% (inactive)
16,CC(=O)Nc1ccc(Sc2ccc([N+](=O)[O-])o2)cc1,2.17% (active)
17,Cc1cc(=O)oc2c1ccc1oc(C(=O)c3ccccc3)c(C)c12,64% (inactive)
18,COc1ccc(/C=C(\C#N)c2cc3ccccc3n2C)cc1,23.9% (inactive)
19,Clc1ccc(Nc2nc(Nc3ccccc3)nc(Nc3ccc(-c4cc(-c5ccc(Cl)cc5)on4)cc3)n2)cc1,43.1% (inactive)
20,Cc1nc2nc(C(F)(F)F)[nH]c2nc1C,111% (inactive)
